Assay results as given in PubChem BioAssay (NCATS).
Inconclusive results are not listed. Where a call stands in place of a potency, no number is given. The source made the active and inactive calls. Calls follow the shape of the dose curve; as a rule, active = well fitted inhibition curve with a large enough effect; inconclusive = small, poorly fitted or top-dose-only effect; inactive = flat fitted curve, though single readings scatter.

System: HACAT
Assay: qHTS assay to identify novel small-molecules to repurpose for Merkel cell carcinoma treatment (AID 1296009); also: nearly all actives have a fitted effect of over 60% in size
Settings: MCC and control cell lines, CellTiter-Glo viability, 72 h; at 44.8 µM (top of the series) unless noted
Outline: (§1)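 Cells exposed to NPC (8-point) and MIPE (11-point) compound dilutions for 72 hr at 37 degree celsius; viability read by CellTiter-Glo luminescence, normalized to no-cell and DMSO in-plate controls.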

| SMILES | outcome |
| --- | --- |
| CCCCCCCc1ccc(CCc2cccc(O)c2C(=O)O)cc1 | inactive |
| COc1cc(Oc2ccnc3cc(OC)c(OC)cc23)ccc1NC(=O)NC(C)c1nccs1 (stereo not given) | inactive |
| COc1ccc2nc(S(=O)Cc3ncc(C)c(OC)c3C)[nH]c2c1 (stereo not given) | inactive |
| CCc1cc(Nc2nccc(-c3c(-c4ccc(OC)c(C(=O)Nc5c(F)cccc5F)c4)nc4ccccn34)n2)c(OC)cc1N1CCC(N2CCN(S(C)(=O)=O)CC2)CC1 | inactive |
| CC(C)(C)OC(=O)CN(Cc1ccc(Cl)cc1)Cc1ccc([N+](=O)[O-])s1 | inactive |
| CCn1cc(C(=O)O)c(=O)c2cc(F)c(N3CCNC(C)C3)c(F)c21 (stereo not given) | inactive |

System: MCC-13
Assay: as above
Settings: MCC and control cell lines, CellTiter-Glo viability, 72 h; series mostly up to 46 µM
Outline: as §1

| SMILES | Potency |
| --- | --- |
| CCCCCCCc1ccc(CCc2cccc(O)c2C(=O)O)cc1 | inactive |
| COCCNCCCn1c(C(=O)CF)c(-c2ccc(C)cc2)c2c(N)ncnc21 | inactive |
| COc1cc(F)c(F)c(Nc2ccc(I)cc2F)c1NS(=O)(=O)C1(C[C@H](O)CO)CC1 | inactive |
| N#Cc1ccc(C(c2ccc(C#N)cc2)n2cncn2)cc1 | inactive |
| COc1cc(Oc2ccnc3cc(OC)c(OC)cc23)ccc1NC(=O)NC(C)c1nccs1 (stereo not given) | inactive |
| CCOC(=O)N[C@@H]1CC[C@@H]2[C@@H](C1)C[C@H]1C(=O)O[C@H](C)[C@H]1[C@@H]2C=Cc1ccc(-c2cccc(F)c2)cn1 | inactive |
| OCCC#Cc1nc(-c2ccc(F)cc2)c(-c2ccncc2)n1CCCc1ccccc1 | inactive |
| c1ccc(-c2nn3c(c2-c2ccnc4cc(OCCN5CCOCC5)ccc24)CCC3)nc1 | inactive |
| O=S(=O)(N=Cc1c(O)ccc2ccccc12)c1cccs1 | inactive |
